High-throughput results from PubChem BioAssay.
M1 antag: antagonists of human M1 muscarinic receptor. P11229. AID 588852. 360,000 tested, 1.3% active. CHO-K1 hM1, Fluo-8 calcium fluorescence, ACh EC80 antagonist. inhibition, % at 3 µM;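 active = percent inhibition above its own plate's cutoff, namely the mean of that plate's compound wells plus 3 SD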;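 also: peak over basal fluorescence ratio during 140 s after agonist addition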
Target sequence (P11229 whole entry, looked up): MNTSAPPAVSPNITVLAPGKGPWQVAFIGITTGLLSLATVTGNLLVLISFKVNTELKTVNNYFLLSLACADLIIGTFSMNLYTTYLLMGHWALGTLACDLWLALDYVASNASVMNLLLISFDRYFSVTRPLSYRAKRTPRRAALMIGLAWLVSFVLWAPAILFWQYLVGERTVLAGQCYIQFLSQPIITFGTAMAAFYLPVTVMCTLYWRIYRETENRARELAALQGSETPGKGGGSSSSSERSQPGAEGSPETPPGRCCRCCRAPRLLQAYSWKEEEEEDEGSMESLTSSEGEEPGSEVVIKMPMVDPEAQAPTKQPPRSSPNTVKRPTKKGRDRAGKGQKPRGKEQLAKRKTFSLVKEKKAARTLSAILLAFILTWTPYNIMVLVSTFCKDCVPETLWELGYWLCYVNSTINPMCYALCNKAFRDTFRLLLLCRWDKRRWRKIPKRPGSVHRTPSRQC
M1 PAM: potentiates human M1 receptor response to acetylcholine. P11229. CHO-K1 hM1, Fluo-8 calcium fluorescence, ACh EC20; 0% = ACh EC20, 100% = maximal ACh. activation, % at 3 µM. 360,000 tested, 0.088% active. AID 588819; in the data active = activation above about 19%, passing the limit was not always enough
CHO-K1 Ca antag: nonselective inhibitor or artifact in parental CHO-K1 cells | inhibition, % at 3 µM | AID 602250 | 360,000 tested, 0.6% active | ATP-induced calcium, Fluo-8 fluorescence;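 active = inhibition above a per-plate cutoff, the plate's mean sample inhibition plus 3 SD, cut at about 24% in these data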
M1 ag parental: M1 agonist counterscreen hit in parental CHO-K1 cells. Fluo-8 calcium fluorescence; scaled to maximal ATP response, vehicle zero. activation, % at 3 µM. 360,000 tested, 0.48% active. AID 602248; in the data active = activation above about 15%;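 also: untransfected CHO-K1 host cells lacking M1 receptor as counterscreen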
M1 PAM parental: counter-screen for M1 PAMs: effect in parental CHO-K1 cells | AID 602247 | activation, % at 3 µM | ATP EC20, Fluo-8 calcium fluorescence; 0% at ATP EC20, 100% at ATP max | 360,000 tested, 0.02% active;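 active = activation above the run cutoff, the mean activation of all test compounds plus 3 SD, cut at about 40% in these data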;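 also: peak over basal fluorescence ratio in a 140 s read after ATP addition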
CHRM1 agonist: activates human CHRM1 receptor; P11229; CHO-K1 hM1, Fluo-8 calcium fluorescence, agonist mode; 0% DMSO, 100% acetylcholine EC100; activation, % at 3 µM; 360,000 tested, 0.33% active;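 active = activation above the run's mean compound activation plus 3 SD, cut at about 16% in these data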;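 also: peak over basal fluorescence ratio within a 140 s kinetic read after compound addition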
Large screens that a line does not name were inactive. Compounds with a hit are over-represented: about 2.3% of the library has one in this group of screens.

COc1cc2[nH]c3c(=O)n(N)c(=O)[nH]c3c2cc1OC	M1 antag 41.1
CN1C[C@@H]2C(c3ccccc3)C3(c4cccnc4)CC2(C3)[C@H]1c1ccccc1 (some centres undefined)	M1 antag 97
Cc1ccc(C(C)C)c(OCCn2ccnc2C)c1	M1 antag 99
COc1cc(OC)c(N(C)C(=O)CCNC(=O)Cn2cnc3ccccc3c2=O)cc1Cl	none
O=c1[nH]c(Cc2cccs2)nc2scc(-c3ccc(Cl)cc3)c12	none
COc1cc(/C=C2/SC(=S)NC2=O)ccc1OS(=O)(=O)c1ccc(C)cc1	CHO-K1 Ca antag 25
CCN(CC)CCC#CC1(O)c2ccccc2-c2ccccc21	M1 antag 99
CCOC(=O)c1ccc(N2Cc3ccccc3C2=N)cc1	M1 antag 70
Cn1c(=O)c(=O)n(C)c2cc(S(=O)(=O)N3CCC(Cc4ccccc4)CC3)ccc21	none
COc1cccc(Nc2nc(C(N)Cc3ccc(F)cc3)cs2)n1 (centres undefined)	M1 ag parental 15
CCc1nn(CC(=O)N2CCN(c3ccc(F)cc3)CC2)c(=O)c2cc3occc3n12	none
O=C(Nc1ccn(CCCN2CCN(Cc3cccc4ccccc34)CC2)c(=O)n1)OCc1ccccc1	M1 antag 30.0
CCN1CCN(C(=O)c2ccc3c(=O)n(CCc4ccccc4)c(=O)[nH]c3c2)CC1	none
COc1ccc(CC(=O)OCC(=O)Nc2cccnc2Cl)cc1OC	M1 antag 35
O=C(O)CCN=CC1=C(O)CC(c2ccccc2)CC1=O (centres undefined)	none
C/C(N)=C(/C#N)C(=O)COC(=O)Cc1coc2ccc3ccccc3c12	M1 ag parental 19.4
COc1ccc(NC(=O)CN(C)C(=O)c2ccc3c(c2)S(=O)(=O)N=C2CCCCCN23)cc1	none
CC(C#N)Sc1ncnc2sc(-c3ccccc3)cc12 (centres undefined)	none
CCOC1=C2CN(S(=O)(=O)c3ccc(C)cc3)[C@@H](c3cccs3)C[C@H]2[C@H]2C(=O)N(c3ccccc3)C(=O)[C@H]2C1	CHO-K1 Ca antag 27
CCOc1cccc2cc(C(=O)Oc3ccc(OC)cc3)c(=O)oc12	M1 ag parental 16
CC(Sc1nnc(CN2CCCC2)n1Cc1ccccc1)C(=O)Nc1ccc(F)cc1Cl (centres undefined)	CHO-K1 Ca antag 24
O=C(O)c1ccccc1C(=O)OCCCc1ccncc1	none
Cc1ccccc1OCC(=O)OC1CCN(C)CC1	M1 antag 32.0
O=C(c1ccco1)N1CCN(C(c2ccccc2Cl)c2nnnn2Cc2ccco2)CC1 (centres undefined)	M1 antag 29
COc1cc(OC)cc(C(=O)N[C@H](C(=O)OCC(=O)c2ccc(C)c([N+](=O)[O-])c2)C(C)C)c1	none
O=C(Nc1ccc2c(c1)OCO2)c1ccccc1	none
COc1ccc([C@H]2CC(=O)C=C(c3ccc(Oc4ccccc4)cc3)C2)cc1OC	none
O=C(O)c1ccc(N/N=C2/CCCc3ccccc32)cc1	none
CCOc1ccc(N2CC(C(=O)Nc3ccc(S(=O)(=O)N4CCCCC4)cc3)CC2=O)cc1 (centres undefined)	CHO-K1 Ca antag 68.3
CCOC(=O)N1CCN(C(=O)Cc2c(C(=O)O)n(C)c3ccccc23)CC1	CHRM1 agonist 28
Cc1nc(N2CCN(S(=O)(=O)c3cccs3)CC2)c2c(-c3ccccc3)c(C)sc2n1	none
CCN(CC)CCNC(=O)c1ccc2c(=O)n(C3CCCC3)c(=S)[nH]c2c1	M1 antag 57
Fc1ccc2c(c1)Sc1ccc(Cl)cc1CC2N1CCN(CCC2OCCO2)CC1 (centres undefined)	M1 antag 75
O=C(CC(c1ccccc1O)N1CCCCC1)N1CCCCC1 (centres undefined)	M1 antag 70
O=C(CN1CCN(CC(=O)c2ccc(Cl)cc2)CC1)c1ccc(Cl)cc1	none
CCOC(=O)C1CCCN(CCC(=O)Nc2ccc(Br)cc2)C1 (centres undefined)	none
CCCOc1ccc(CNC(=O)CCC(=O)n2ncc3cc(C)ccc32)cc1	none
CCN(CC)c1ccc2cc(C(C)=O)c(=O)oc2c1	none
CC(C)CN1C(=O)c2ccc(C(=O)Nc3ccccn3)cc2C1=O	none
CCN(CC)c1ccc(N)cc1	none
CCn1c(CNC(=O)c2ccccc2F)cc2cc(C)ccc21	CHO-K1 Ca antag 31
COc1ccc(C(=O)NNC(=O)CCn2nnc(-c3ccc(Cl)cc3)n2)cc1OC	none
Nc1nonc1-n1nnc(C(=O)N/N=C/c2cccc(Cl)c2)c1-c1cccs1	none
CCN(C(=O)CSc1nnc(-c2cccc(Cl)c2)n1N)c1c(N)n(Cc2ccccc2)c(=O)[nH]c1=O	none
c1ccc(-c2nn3c(C4CCCCC4)nnc3s2)nc1	none
O=C1NC[C@@H](CCCCN2C[C@H](Cc3ccccc3)N(CC3CCCCC3)C(=O)C2=O)N(Cc2ccccc2)C1=O	M1 ag parental 17 (no result: M1 antag, M1 PAM, CHRM1 agonist)
Cc1noc(/C=C/c2ccco2)c1S(=O)(=O)N1CCC(C(=O)N2c3ccccc3CC2C)CC1 (centres undefined)	CHO-K1 Ca antag 26
Nc1nc(Nc2ccccc2)sc1C(=O)c1ccccc1	CHRM1 agonist 16
CN1CCN(c2ccc(CNC(=O)c3ccco3)cc2)CC1	M1 ag parental 18
CCc1nc2c(OCC3COc4ccccc4O3)cccn2c1N(C)C(=O)c1ccccc1F (centres undefined)	none
Cc1nnc(C)n1N	none
O=C(c1ccccn1)N1CCCC(N2CCN(c3cccc(C(F)(F)F)c3)CC2)C1 (centres undefined)	none
Cn1nc(C(=O)Nc2ccc3c(c2)OCO3)c2ccccc2c1=O	M1 PAM 27
CCc1ccc(C(=O)C[n+]2cccc3cc(OC)ccc32)cc1	M1 antag 59
Cc1ccc(/C=C2\SC(=S)N(NS(=O)(=O)c3ccc(C)cc3)C2=O)cc1	none
CCOC(=O)c1ccc(N=C2C(=S)N(c3ccc(C(=O)OCC)cc3)C(=N)N2/N=C/c2ccccc2)cc1	M1 antag 99
Cc1ccc(NNC(=O)C(O)(c2cccc(C(F)(F)F)c2)c2cccc(C(F)(F)F)c2)cc1	none
CCOC(=O)c1cc(C(C)(C)C)n(CCCN2CCOCC2)c1C	none
O=C(Nc1ccc(Cl)cc1)Nc1csc([N+](=O)[O-])c1	M1 ag parental 16
CCOC(=O)c1c(C(C)(C)C)oc2ccc(OCC#N)cc12	M1 antag 28
NC(=O)c1ccsc1NC(=O)COC(=O)COc1ccccc1[N+](=O)[O-]	none
